Compounds with a hit are over-represented: about 3.5% of the library has one in this group of screens.
FBW7 activator: human FBW7 E3 ligase activation, primary screen; Q969H0; AID 1259310; normalized activity (activation), % at 26.1 µM; AlphaScreen FBW7–phospho-cyclin E peptide binding, activator screen; 0.13% of 650,000 active; in the data active means normalized activity above about 1.9%;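 further: purified mutant Fbw7 with reduced substrate affinity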
GPR151 ag: activators of human GPR151 | Q8TDV0 | PathHunter beta-arrestin GPR151 cells, luminescence | activation, % at 11.2 µM | 1% of 650,000 active; in the data active means activation above about 4.9%;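 further: 0% = median of compound wells and 100% = cells with positive control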
Target sequence (Q8TDV0 whole entry, looked up): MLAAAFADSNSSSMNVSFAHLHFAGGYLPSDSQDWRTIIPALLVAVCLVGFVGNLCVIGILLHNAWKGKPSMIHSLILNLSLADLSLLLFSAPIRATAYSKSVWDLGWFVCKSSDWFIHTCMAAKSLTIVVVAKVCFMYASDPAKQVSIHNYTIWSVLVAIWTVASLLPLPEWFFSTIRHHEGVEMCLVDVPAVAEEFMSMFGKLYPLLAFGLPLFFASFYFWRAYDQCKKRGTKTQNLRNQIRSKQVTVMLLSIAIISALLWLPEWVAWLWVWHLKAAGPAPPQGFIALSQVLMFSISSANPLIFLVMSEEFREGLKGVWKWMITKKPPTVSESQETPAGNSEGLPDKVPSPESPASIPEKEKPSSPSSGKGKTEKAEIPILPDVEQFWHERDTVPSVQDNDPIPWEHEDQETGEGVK
MITF primary: human MITF inhibition, primary screen. 0.91% of 650,000 active. O75030. AID 1259374. AlphaScreen MITF homodimerization, bead proximity signal. inhibition, % at 2.6 µM; in the data active means inhibition above about 50%;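 further: 0% = vehicle wells with protein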
TEAD-YAP inh: TEAD-YAP interaction inhibition; HEK-TIYL cells, TEAD-Gal4/YAP UAS-luciferase luminescence; inhibition, % at 9.12 µM; 1.4% of 640,000 active; AID 1259422; in the data active means inhibition above about 32%;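 further: 0% = median of test compound wells and 100% = reference inhibitor wells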
Starred values were filed as active, the others as inactive.

SMILES | FBW7 activator | GPR151 ag | MITF primary | TEAD-YAP inh
COc1ccc(C(C)NC(=O)C(=O)NCc2ccccn2)cc1 (stereo not drawn) | -0.3 | 0.1 | -5.1 | -9.0
COCCNC(=O)c1cn(C2CCCCC2)c(=O)c2c1c1ccccc1n2C | 0.1 | -0.9 | 9.3 | 11.1
N#Cc1c(NC(=O)Cc2ccccc2)sc2c1CCC2 | 0.0 | 2.3 | 4.5 | -20.3
CCOc1ccc(Nc2ncnc3nc[nH]c23)cc1 | -0.1 | -2.1 | 1.6 | 50.9*
Cc1ccc(N(C(=O)Cc2cccs2)C(C(=O)NCc2ccco2)c2ccncc2)cc1 (stereo not drawn) | 0.6 | -0.7 | 13.7 | -28.2
CCN(CC)c1ncnc2c1cnn2-c1ccc(Cl)cc1 | -0.1 | 0.2 | -6.0 | 69.7*
CCOC(=O)C1=CN(c2cc(C)cc(C)c2)C=C(C(=O)OCC)C1c1ccc(C)s1 | 0.1 | 0.8 | 11.7 | 1.9
N#Cc1ccc(-c2cnc3ccc(NCCc4ccccn4)nn23)cc1 | 1.6 | -1.3 | 13.2 | 62.7*
Cc1cnc(Nc2ccncc2)nc1NCCOc1ccccc1 | 0.5 | -2.0 | 1.6 | 2.3
CCOC(=O)N1CCc2c(sc(NC(=O)CCc3ccccc3)c2C#N)C1 | -0.1 | 0.4 | -4.5 | 54.3*
CCCn1c(=O)c2c(nc3n2CC(C)CN3CCc2ccccc2)n(C)c1=O (stereo not drawn) | 0.0 | 2.3 | 5.5 | -6.3
COc1ccc(-c2cc(C(F)(F)F)n3nc(C(=O)NC(C)(C)CC(C)(C)C)cc3n2)cc1OC | 0.1 | -0.9 | -7.9 | -10.7
CCN(CC)c1ccc2c(c1)OC(N)=C(C#N)C2c1ccccc1 (stereo not drawn) | 3.4* | 0.9 | 1.6 | 17.0
Cc1ccc(C2=Nn3c(nnc3-c3ccccc3C)SC2)cc1 | 0.0 | -0.2 | 0.8 | 59.7*
CCCN(CCC)C(=O)C(CC)Sc1nc2n[nH]c(C)c2c(=N)n1-c1cccc(OC)c1 (stereo not drawn) | 0.0 | 1.0 | 10.5 | 49.9*
Nc1ccc(Oc2cccc(-c3ccc(N)cc3)c2)cc1 | -0.1 | -0.1 | 6.2 | 45.8*
Fc1cccc(CN2CCCNCC2)c1 | 0.0 | -0.2 | -8.9 | -3.1
FC(F)(F)c1ccc(-c2cnnc(N3CCCCCC3)n2)cc1 | -0.1 | -0.4 | 2.4 | 6.8
CN1CCN(c2cc(-c3ccccc3)nc(-c3ccccn3)n2)CC1 | 0.0 | 0.3 | -5.4 | 1.7
CS(=O)(=O)Oc1ccc(/C=c2\sc3nc4ccccc4n3c2=O)cc1 | 0.2 | -1.2 | -2.1 | 6.5
Oc1c(C(Nc2nccs2)c2ccccn2)ccc2cccnc12 (stereo not drawn) | -0.3 | 0.7 | 43.3 | 76.5*
CCCNc1cc(C)nc(Nc2ccc(-n3ccnc3)cc2)n1 | 0.0 | 1.3 | 5.9 | 34.9*
Cc1ccc(C(=O)/C=C/Nc2ccc(F)cc2F)o1 | -0.2 | -0.8 | -12.7 | 61.2*
CCOc1ccc(CNc2nc3ccccc3n2CC)cc1OC | 0.1 | 1.5 | 14.1 | -4.5
CC(C)n1c(Nc2ccccn2)nc2c(NCCOc3ccccc3)ncnc21 | -0.1 | 2.0 | -1.0 | -29.1
SMILES | FBW7 activator | GPR151 ag | MITF primary | TEAD-YAP inh
Cc1ncn(-c2ccc(Nc3nccc(-c4cc(F)cc(-c5cn[nH]c5C)c4)n3)cc2)n1 | -0.2 | 1.7 | 5.9 | 37.0*
Cc1ccccc1N=Nc1c(O)[nH]c(=S)[nH]c1=O | 0.1 | -1.2 | 15.5 | -1.8
O=C(Nc1ccccc1)Oc1ccc2sc(=O)oc2c1 | -0.3 | 1.3 | 0.6 | -2.3
O=C(COc1ccc(Cl)cc1Cl)Nc1cccc(C(=O)O)c1 | -0.1 | -6.9 | -13.6 | 97.2*
CCOC(=O)C1=C(CN2CCCC2)NC(=O)NC1c1cccs1 (stereo not drawn) | 0.7 | -0.8 | 4.2 | 3.6
O[C@@H]1[C@@H](O)C=C2CCN3Cc4cc5c(cc4[C@H]1C23)OCO5 (stereo partly drawn) | 0.5 | 0.6 | 23.0 | 82.2*
FC(F)(F)c1ccc(NC2=NCCC2)cc1 | 0.4 | -0.2 | 18.9 | -8.4
CCc1ccc(N(CC(=O)Nc2cccc(C)c2)C2=NC3CS(=O)(=O)CC3S2)cc1 (stereo not drawn) | -0.3 | 1.8 | 33.0 | 14.3
COc1ccc2sc3ccccc3c(=O)c2c1 | 1.1 | -5.5 | -16.4 | -39.7
CCc1ccc2oc(-c3ccccc3)cc(=NCC(=O)O)c2c1 | -0.1 | -3.2 | 14.3 | 32.2*
O=C(O)C1CC(=O)N(CCN2CC(C(=O)O)CC2=O)C1 (stereo not drawn) | 0.2 | 0.0 | 11.8 | 3.5
Cc1ccc(S(=O)(=O)/N=C2/C=C(ON=C3C=CC(=O)C=C3)C(=O)c3ccccc32)cc1 | -0.5 | -2.5 | 7.5 | 45.4*
CCN(Cc1ccccc1)Cc1ccc(C(=O)NCc2ccsc2)c(=O)[nH]1 | 0.1 | -0.1 | 8.8 | -0.5
COC(=O)C1=C(C)N(Cc2ccc(C)cc2)C(=O)/C1=C\c1ccc(C(=O)O)cc1 | 0.1 | -0.6 | -8.1 | -7.8
O=C1c2ccccc2NC2(CCCCC2)N1c1ccc(O)cc1 | 0.1 | -1.5 | -13.3 | 57.7*
O=C(c1ccc(S(=O)(=O)c2cccc(Cl)c2)c([N+](=O)[O-])c1)N1CCOCC1 | -0.1 | 1.7 | -0.2 | 32.0*
CC1Cc2ccccc2N1C(=O)CSc1nnc(Cc2ccccc2)n1C (stereo not drawn) | 0.1 | -1.1 | 18.5 | 48.6*
CSc1ccc(CC(=O)N2CCC3(CC2)CC3C(=O)Nc2ccc(SC)cc2)cc1 (stereo not drawn) | 0.6 | 1.8 | 13.4 | -13.8
OCCC1CCCCN1c1ccnc2c(-c3ccc(F)cc3)cnn12 (stereo not drawn) | -0.5 | 0.6 | -24.8 | 96.8*
CC(=O)O[C@H]1C(=O)[C@@]2(C)[C@H]([C@H](OC(=O)c3ccccc3)[C@]3(O)C[C@H](OC(=O)[C@H](O)[C@@H](NC(=O)c4ccccc4)c4ccccc4)C(C)=C1C3(C)C)[C@]1(OC(C)=O)CO[C@@H]1C[C@@H]2O | 0.2 | -1.5 | 24.4 | 63.6*
COc1cc(NC(=O)C2CCN(c3ccc(Nc4ccccc4)nn3)CC2)cc(OC)c1OC | 1.1 | -1.0 | 9.9 | -14.8
CC(CS(=O)(=O)c1ccc2ccccc2c1)N1CCCCC1 (stereo not drawn) | 0.3 | 0.8 | -6.2 | 33.1*
Cc1ccccc1-c1cnc(-c2ccncc2)nc1C1CCCN(C(=O)C2CCOC2)C1 (stereo not drawn) | 0.0 | 0.4 | -8.9 | 3.6
COCCCNC(=O)c1cnn2c(C)c(Cc3ccc(C)cc3)c(C)nc12 | 0.0 | -0.2 | 7.9 | 40.2*
Nc1nc2c(nc(N/N=C/c3ccc(O)cc3)n2C2OC(CO)C(O)C2O)c(=O)[nH]1 (stereo not drawn) | 0.1 | 0.2 | -0.6 | -2.8
SMILES | FBW7 activator | GPR151 ag | MITF primary | TEAD-YAP inh
CC(C)C(C(=O)O)N1C(=O)/C(=C/C=C/c2ccco2)SC1=S (stereo not drawn) | -1.3 | 0.3 | 64.0* | -1.9
COc1ccc(-c2ncc(C(=O)NCCN(C(C)C)C(C)C)s2)cn1 | 0.0 | 1.5 | -5.7 | 8.1
CCN(Cc1ccncc1)C1CCN(c2ccc(CC(=O)NCc3ccccc3)cc2)CC1 | 0.4 | -0.6 | 15.5 | 41.2*
CC(=O)c1ccc(NC2=C(Cl)C(=O)c3ccccc3C2=O)cc1 | 0.2 | -0.8 | 2.3 | 48.9*
Cc1ccc(O)c(N/C=C/C(=O)c2cccs2)c1 | 0.7 | -0.9 | 1.6 | 54.3*
O=S(=O)(O)CCc1cc[n+](CC(O)CCl)cc1 (stereo not drawn) | 2.4* | -1.3 | 4.2 | 16.8
CCCCC(=O)Nc1ccc(N2CCCCC2)cc1 | -0.1 | -1.5 | -6.2 | -35.5
NC(=O)c1ccsc1NC(=O)CSc1nnc(-c2ccco2)n1-c1ccccc1 | 0.0 | 1.1 | 5.2 | 43.0*

Screens as filed in PubChem BioAssay.
